# Screening data deposited in PubChem BioAssay by National Center for Advancing Translational Sciences (NCATS).
# SARS PLP yeast – blocks SARS-CoV papain-like protease in a yeast assay. S. cerevisiae expressing SARS-CoV PLpro, growth rescue. hit rate 0.19% among 330,000. AID 485353. Potency, µM (highest dose often 32.9 µM), inactives show top-dose activity, positive = growth rescue, actives largely listed as activators; further: potency means the concentration at half of the fitted maximal effect; 0% is about no effect; nearly all actives have a fitted effect of over 55% in size
# NS1 inh – inhibitors of influenza NS1 protein function. Potency, µM (highest dose often 46.1 µM), without a hit: top-dose activity, positive = more growth. hit rate 0.4% among 270,000; further: potency means the concentration at half of the fitted maximal effect; actives are rising curves; nearly all actives have a fitted effect of over 50% in size
#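 Growth recovery, yeast-based: influenza A NS1 expressed in S. cerevisiae causes slow growth, and suppressors are detected by OD600. The parent strain without NS1 is used as positive control.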
# Cycloheximide cs – affects cycloheximide protein synthesis inhibition readout, counter-screen. max response, %. hit rate 12% among 300,000. cell reporter, cycloheximide protein synthesis inhibition counterscreen; in the data active means max response mostly above about 13%, no sharp cut-off; inactive means mostly below about 14%; further: read at 38.3 µM for the half of the compounds with a filed dose; 0% is about no effect
# Shiga toxin inh – inhibitors of Shiga toxin in Vero cells | inhibition, % at 38.7 µM | AID 2315 | hit rate 9.2% among 290,000 | Vero cells, Shiga toxin protein synthesis inhibition reporter; in the data active means inhibition mostly above about 28%, no sharp cut-off; inactive means mostly below about 43%; further: 0% is about no effect
# * marks the source's active call; other numbers are inactive results; ? = inconclusive; · = not tested or not shown. Only some compounds are listed: those with a hit (about 12% of all), similar ones and a draw of the others. Unless noted, the call rests on the fitted dose curve.
SMILES,SARS PLP yeast,NS1 inh,Cycloheximide cs,Shiga toxin inh
CC(C)C(NC(=O)c1ccccc1F)C(=O)NCc1ccccc1 (stereo not given),-2.7%,19.4%,-2.5,-3.1
Cc1sc(N2CCN(S(=O)(=O)c3ccc4c(c3)NC(=O)CO4)CC2)nc1-c1ccccc1,-11.0%,15.2%,-9.3,-4.1
COc1ccccc1N1C(=O)C2C(c3ccc(F)cc3)NN(C(=O)c3ccc(C)cc3)C2C1=O (stereo not given),-0.4%,·,12.1,6.9
N#CCSc1nc2ccc(N3CCCCC3)cc2c(=O)n1Cc1ccccc1,4.9%,?,21.0*,37.5*
Cc1cnn(-c2cc(N/N=C/c3ccc(F)cc3)ncn2)c1,0.1%,-4.4%,-4.9,-18.5
Cc1ccc(OCCN2C(=O)c3ccccc3C2=O)cc1,-2.5%,-9.5%,31.1*,108.2*
O=C1NCCN/C1=C\C(=O)c1ccccc1,-0.5%,12.3%,32.5*,26.3
CCCc1cc(=O)[nH]c(SCC(=O)N2c3ccccc3CC2C)n1 (stereo not given),2.3%,·,·,·
COc1ccccc1CNC(=O)CSc1ccc(C)cc1,-7.9%,16.0%,14.6,13.8
CCOc1ccc2[nH]c(=O)c(CN(CC3COCCO3)C(=O)c3ccco3)cc2c1 (stereo not given),8.5%,-0.5%,-4.7,-11.8
COc1ccccc1OCCCOc1cccc(/C=C2\SC(=O)NC2=O)c1,2.2%,-6.2%,4.3,·
CN(C)S(=O)(=O)c1ccc(C(=O)NCCOc2ccccc2)cc1,1.5%,-0.5%,40.1*,82.8*
CSc1ccccc1C(=O)Nc1ncc(C)s1,2.0%,-0.2%,4.9,17.1
Cc1nn(-c2ccccc2)c(Cl)c1C(=O)N1CCN(c2ncnc3c2cnn3-c2ccccc2)CC1,1.3%,-33.1%,-5.6,-17.2
O=C(N/N=C/c1ccc(OCc2ccccc2)cc1)c1ccncc1,-0.9%,-1.3%,13.0*,81.2
CN(C)S(=O)(=O)c1ccc(C(=O)NCc2ccccc2)cc1,-2.8%,-15.4%,-4.3,-1.4
Cc1nc2cc(NC(=O)NCc3ccco3)ccc2n1C,0.0%,0.5%,41.3*,85.4*
Nc1c(-c2cccc([N+](=O)[O-])c2)nc2ccccn12,-24.5%,?,112.5*,81.8*
Cn1ncc2c(N3CCN(c4ccc(Cl)c(Cl)c4)CC3)ncnc21,-0.1%,-0.8%,-4.0,-2.7
Nc1ccccc1N=Cc1c(O)n(CCC2=CCCCC2)c(=O)[nH]c1=O,-8.0%,6.1%,61.6*,179.7*
Cc1ccc(-c2csc(N=C(N)N)n2)cc1,-1.0%,-4.8%,28.1*,63.5*
COc1ccc(NC(=O)Nc2ccc(Br)cn2)cc1,0.1%,4.1%,20.0,77.4*
O=C(/C=C/c1c(Cl)cccc1Cl)Nc1ccncc1,-16.9%,-60.5%,13.4*,36.1
O=C1CCNc2ccc(-c3ccccc3)cc21,-32.4%,-16.3%,37.5*,74.8*
CC(CNC(=O)CCC(=O)N1CCOc2ccccc21)c1ccccc1 (stereo not given),-0.7%,9.7%,-2.4,-3.0
SMILES,SARS PLP yeast,NS1 inh,Cycloheximide cs,Shiga toxin inh
O=C(N/N=C/c1ccc(OCc2ccccc2)cc1)c1cccs1,8.0%,-11.3%,43.0*,65.9*
C/C(=N\NC(=O)c1c(Br)c(C)nn1C)c1ccc(NC(=O)c2ccoc2C)cc1,-3.9%,-7.5%,43.6*,39.7*
CCCCCCc1ccc(N2C[C@H](CCCCC)[C@@H](CC(=O)NCc3ccccc3)C2=O)cc1,0.2%,4.4%,0.8,-1.5
CCOc1cc(/C=C(/C#N)c2nc3ccccc3[nH]2)ccc1OCc1ccc(C(=O)O)o1,-1.0%,?,8.0,30.1
COc1ccc(Cl)cc1NC(=O)Nc1ccc(C(=O)N2CCOCC2)cc1,3.3%,6.8%,2.3,2.3
O=C(c1ccc(-c2ccccc2)cc1)c1ccccc1C(=O)N1CCOCC1,-9.1%,-55.4%,14.0,-16.0
CC(=O)c1ccc(NC(=O)CCc2c(C)nc3ncnn3c2C)cc1,4.2%,7.4%,21.3*,61.3*
NC1=N[C@H](c2ccc(Cl)cc2)N(c2ccc(S(N)(=O)=O)cc2)C(N)=N1,·,-5.3%,·,·
O=C(Nc1ccc2c(c1)OCO2)C1CCN(C(=O)CSc2ncnc3ccccc23)CC1,-7.1%,-12.4%,34.3*,44.4*
Cc1ccc(Cl)cc1N1CCN(C(=O)Cn2ncn3cccc3c2=O)CC1,?,-10.0%,-2.8,-4.3
Cc1cccc(CC(=O)Nc2ccc(C(=O)N3CCCCC3)cc2)c1,-1.4%,-2.6%,14.5*,20.4
C#CCOCCOCCOCCNc1nc(N2CCN(C(=O)[C@H](CCCCN)n3cc(C(N)CO)nn3)CC2)nc(N2CCN(C(=O)[C@H](CCC(=O)O)n3cc(C(N)[C@H](C)CC)nn3)CC2)n1 (stereo not given in full),-0.4%,-2.0%,1.6,33.4
O=C(OCc1nc2ccccc2s1)c1cc2ccccc2oc1=O,14.8%,-6.6%,34.0*,39.5*
Cc1nnsc1C(=O)N1CCN(c2ccc(C#N)cn2)CC1,-4.3%,3.9%,-1.2,-0.4
COc1ccc(NC(=O)CSc2ncnc3c2nnn3-c2ccc(F)cc2)c(OC)c1,0.8%,·,4.0,27.7
CCC(=O)c1ccc(SC(=O)N(C)C)cc1O,0.5%,-2.3%,14.8*,26.9
COCCCN1C(=O)c2ccc(C(=O)Nc3cccc(OC)c3)cc2C1=O,7.2%,-3.3%,37.2*,53.4*
O=C(NCc1ccc2c(c1)OCO2)C1CCCN(S(=O)(=O)c2cccnc2)C1 (stereo not given),-4.5%,-0.9%,-1.5,-4.1
Cc1c(NC(=O)C(C)C)cccc1-c1nc2ncccc2o1,?,-12.7%,9.5,24.6
Cc1onc(NC(=O)c2ccc(Cl)cc2Cl)c1Br,-5.5%,-5.1%,42.0*,71.7*
CC(C)c1ccc(NC(=O)NCc2ccccn2)cc1,-4.4%,1.6%,32.8*,67.8*
CCc1ccc(C2=NN(C(C)=O)C(c3ccco3)C2)cc1 (stereo not given),0.2%,-5.3%,34.2*,78.6*
COc1ccc(C(CNC(=O)c2cccc(NS(=O)(=O)c3ccccc3)c2)N(C)C)cc1 (stereo not given),0.9%,10.2%,16.0*,26.6
CCOC(=O)c1nc(Nc2ccc(OC)cc2)c2ccccc2n1,-0.2%,-6.1%,24.2*,47.3*
CCOc1ccc(S(=O)(=O)NCc2ccccn2)cc1NC(=O)c1ccccc1F,4.0%,19.1%,-1.3,7.6
COc1ccc(-c2cc(C(=O)NCC(c3ccccc3)N(C)C)c3ccccc3n2)cc1OC (stereo not given),0.1%,-2.1%,-4.8,-1.4
CCc1nc(SCc2ccccc2C)n[nH]1,1.6%,-3.6%,20.9*,44.1
CCCn1c(/C=N/Nc2nc3ccccc3[nH]2)nc2ccccc21,-49.7%,-42.4%,48.5*,45.5*
Cc1cc(C)c(NC(=O)c2ccc3c(c2)CCN3S(C)(=O)=O)c(C)c1,-0.9%,-1.0%,-3.1,-3.3
